Measured values published in PubChem BioAssay (NCI).
Compounds without any hit were thinned out: in the full panel of roughly 83,000, 20% have a hit.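 Method: cells in 96-well plates; compound added at one concentration; 48 h incubation; percent growth measured; values under 10 scored active.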 Values without a mark were called inactive. The source made the active and inactive calls.

These compounds were tested on OVCAR-3 ovarian (assay: NCI-60 one-dose screen, 48 h (100 = growth as untreated, 0 = no growth, -100 = all killed)). Conditions: 10 µM unless noted.
Experimental: Growth inhibition of the OVCAR-3 human tumor cell line is measured as a screen for anti-cancer activity. Cells are grown in 96 well plates and exposed to the test compound for 48 hours. Compounds are tested at a single concentration, which is 10^-5 M for most compounds. The reported endpoint is percent growth (GI% or GIPRCNT), where numbers from 0 - 100% represent growth inhibition, and numbers from -100% - 0 represent cell death. For example, a value of 40 represents 60% growth inhibition. A value of 0 means no net growth occurred over the course of the experiment. A value of -40 indicates 40% of cells at the beginning of the experiment died by the end of the experiment. A value of -100 means all cells are dead at the end of the experiment.
NCI-60 Human Tumor Cell Lines Screen was performed using the standard one-dose NCI protocol, which is described in more detail at https://dtp.cancer.gov/discovery_development/nci-60/default.htm.
Compounds with GIPRCNT values below 10 were considered active. Activity score was based on GIPRCNT using the following formula: […]
Score is 0 for GIPRCNT values of 100 or above, 50 for GIPRCNT values of 0, and 100 for GIPRCNT values of -100.

SMILES	growth
COc1ccc(C(O)c2cc3c(N)c(C(=O)Nc4cccc(Br)c4C)sc3nc2C)cc1 (stereo not given)	-14.4% (active)
CC(C)(C)CC(C)(C)Nc1c(-c2ccc(C(F)(F)F)cc2)nc2cnccn12	84.8%
COc1ccc(Cl)cc1NC(=O)c1c(NC(=O)C(F)(F)C(F)(F)F)sc2c1CCCCC2	6.24% (active)
CC(=O)N1c2ccccc2NC2=C(C(=O)N(Cc3ccccc3)C2(C)C)C1c1ccco1 (stereo not given)	-7.66% (active)
C1=C2CNCC3=Cc4ccc5ccccc5c4OC23Oc2c1ccc1ccccc21	-19.1% (active)
NC(=O)c1cccc(-c2cc(C(N)=O)ccc2Cl)c1	-0.229% (active)
O=C(CSc1nc2sc3c(c2c(=O)n1Cc1ccccc1)CCCC3)N1CCN(c2ccccc2)CC1	106%
COc1cccc(CNCCN2C(=O)c3ccc4c5c(ccc(c35)C2=O)C(=O)N(CCNCc2cccc(OC)c2)C4=O)c1	24.6%
CC(O)(CO)c1ccccc1 (stereo not given)	112%
COc1cnccc1-c1nc2ccc3[nH]ncc3c2c2c1CCCC2	84.3%
COc1cc2c(cc1[N+](=O)[O-])-c1ccc([N+](=O)[O-])cc1/C2=N/NC(N)=S	73.7%
CC(C)C1C2=C(NCCN1C(=O)Cc1ccccc1)C(C)(C)N(Cc1ccccc1)C2=O (stereo not given)	102%
CCn1ccnc1C(=O)/C=C/c1ccc(CC(=O)Nc2ccc(F)cc2)cc1	-4.68% (active)
COc1cc(C2CC(c3cccc(Nc4ccncc4)c3)=NN2c2ccc(Cl)cc2)cc(OC)c1OC (stereo not given)	-25.3% (active)
Clc1nc(Nc2ccccc2)nc(Nc2ccccc2)n1	103%
COc1ccc2c(c1)OC13Oc4cc(OC)ccc4C=C1CCCC3=C2	5.62% (active)
O=C(NCCc1ccccn1)OCc1nc2nc(Cl)nc(N3CCOCC3)c2[nH]1	-79.5% (active)
COC(=O)Nc1ccc(NC(=O)OC)cc1	111%
O=CNc1cc(Cl)cc(Cl)c1	123%
C[C@]12C[C@H]1CC[C@]1(C)[C@@H]2CC[C@@]23C[C@H](CC[C@H]21)[C@@](O)(CO)C3	111%

SMILES	growth
Fc1ccc(-n2cc(COc3ncnc4sc5c(c34)CCCC5)nn2)cc1Cl	112%
COc1ccc(-c2cnc(N)nc2-c2ccc(OC)cc2O)cc1	108%
Cn1c(=O)c2[nH]c(CCCc3nc4c([nH]3)c(=O)n(C)c(=O)n4C)nc2n(C)c1=O	128%
Cc1cccc(C)c1-c1cc(Cc2ccc(Cl)cc2)c(=O)[nH]n1	103%
c1ccc(-c2nn(-c3ccccc3)[n+](-c3ccccc3-c3ccccc3)n2)cc1	1.32% (active)
O=C1NC(=S)NC(=O)C1=Cc1cccc(C=C2C(=O)NC(=S)NC2=O)c1	108%
Fc1ccc(C2CC(c3cccc(Nc4ccncc4)c3)=NN2c2ccccc2)cc1 (stereo not given)	64%
CC(=O)[C@@H]1CC[C@]2(C(N)=O)CC[C@]3(C)[C@H](CC[C@@H]4[C@@]5(C)CCC(=O)C(C)(C)[C@@H]5CC[C@]43C)[C@@H]12	103%
COc1cc(/C=C2\C(=O)N(Cc3ccc(Cl)cc3)c3ccccc32)cc(OC)c1OC	-49.6% (active)
COc1c(Cl)cc(Cl)c2ccc(C=C3C(=O)NC(=S)NC3=O)nc12	103%
Cc1ccc(O)c(C(=O)O)c1	107%
COc1ccc(-c2nc3sccn3c2/C=C/C(=O)c2cc(OC)c(OC)c(OC)c2)cc1	53.7%
COc1ccc(/C(=C\c2ccccc2)C(=O)O)cc1OC	104%
COc1ccc(Nc2nc(N)nc3c2CCc2occc2-3)cc1	103%
NC(=O)C1(N2CCCCC2)CCN(CCCC(=O)c2ccc(F)cc2)CC1	-14.7% (active)
Cc1ccc2[nH]c(=S)n(-c3ccc(S(=O)(=O)Nc4ccc(Cl)nn4)cc3)c(=O)c2c1	108%
COc1ccc(CNCCN2C(=O)c3ccc4c5c(ccc(c35)C2=O)C(=O)N(CCNCc2ccc(OC)cc2)C4=O)cc1	-95.5% (active)
CCCCCCCCCCCCC1CCC/C=C\CCC(=O)O1 (stereo not given)	102%
CCOc1ccc(/C=N/Nc2cc(C)nc3ccc(Cl)cc23)cc1	-16.3% (active)
O=S(=O)(NCCCNc1nccc(-c2c(-c3ccc(F)c(O)c3)nc3sccn23)n1)c1ccc(F)cc1	20.8%
